PubChem BioAssay (NCATS)
“And” between values parts separate entries of the source, which are not always exact repeats. Identical values can stand only once. Records with an inconclusive call do not appear. The source made the active and inactive calls. Unless noted, the call rests on the fitted dose curve; in most records, active means well fitted curve in the direction sought with a large enough effect; inconclusive means small, poorly fitted or top-dose-only effect, or another doubt; inactive means no such curve, though single readings can be large; an effect the other way counts as inactive or inconclusive.

How the values were obtained:
[1] = biological target: Cellular tumor antigen p53 (Homo sapiens) (UniProt P04637); test: Primary qHTS for small molecule compounds that upregulate eGFP-tagged delta133p53alpha (in N-terminal) cells. (AID 2060322); settings: NCI-H358 eGFP-delta133p53alpha fluorescence, 24 h; activation: hits give high values;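 further: series mostly up to about 56 µM; 0% = DMSO vehicle and 100% = reference activator; nearly all actives have a fitted effect of over 75% in size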
Procedure, shortened: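 NCI-H358 cells pre-induced 24 h with 10 ng/ml doxycycline to express N-terminal eGFP-delta133p53alpha, then dosed 24 h at 37C without doxycycline; fixed, Hoechst-stained, GFP intensity by laser scanning cytometry, normalized to DMSO (0%) and 57.5 uM 5-azacytidine (100%).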

[2] = biological target: Cellular tumor antigen p53 (Homo sapiens) (UniProt P04637); test: Primary qHTS for small molecule compounds that upregulate eGFP-tagged delta133p53alpha (in C-terminal) cells. (AID 2060324);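 further: 0% = DMSO wells and 100% = 57.5 µM 5-azacytidine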
Procedure, shortened: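 In this qHTS, GFP-tagged delta133p53alpha levels are measured in fixed NCI-H358 cells after 24 h compound exposure at 37 °C. The cells are pre-induced with 100 ng/ml doxycycline, and signal is normalized to DMSO-treated wells as 0%.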

[3] = biological target: Aldehyde dehydrogenase, mitochondrial (Homo sapiens) (UniProt P05091); test: qHTS for Inhibitors of the Aldehyde Dehydrogenase Family (ALDH2) Validation screens (AID 2061302; active means well fitted inhibition curve with a large enough effect; title and protocol of this record describe different tests;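 further: plate controls were DMSO vehicle for no effect and maximal DPI positive control response for full effect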)
[4] = biological target: Retinaldehyde dehydrogenase 3 (Homo sapiens) (UniProt P47895); test: qHTS for Inhibitors of the Aldehyde Dehydrogenase Family (ALDH1A3) Validation screen (AID 2061312); further: on the % scale 0 is the no-effect control and ±100 the full control effect; nearly all actives have a fitted effect of over 45% in size

Cellular tumor antigen p53 (Homo sapiens), sequence (P04637 whole entry, looked up): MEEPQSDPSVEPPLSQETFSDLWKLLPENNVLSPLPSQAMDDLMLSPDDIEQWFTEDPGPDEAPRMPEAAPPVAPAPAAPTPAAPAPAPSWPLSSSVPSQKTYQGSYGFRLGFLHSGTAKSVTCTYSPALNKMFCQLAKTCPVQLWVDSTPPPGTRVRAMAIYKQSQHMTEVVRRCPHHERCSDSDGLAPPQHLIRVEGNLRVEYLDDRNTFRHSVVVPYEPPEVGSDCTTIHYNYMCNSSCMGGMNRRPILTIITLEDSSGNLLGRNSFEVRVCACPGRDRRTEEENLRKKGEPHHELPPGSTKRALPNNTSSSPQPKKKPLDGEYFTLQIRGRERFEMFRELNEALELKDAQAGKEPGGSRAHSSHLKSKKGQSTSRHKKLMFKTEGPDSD

N[C@@H](CCCC(=O)O)C(=O)O
inactive: activation [1] -8.81% | Potency [2] | Potency [3] | Potency [4]

CNCCCN1c2ccccc2CCc2ccccc21
inactive: activation [1] 14.2% and -26.6% | Potency [2] | Potency [3] | Potency [4]

O=c1ccn([C@@H]2O[C@H](COP(=O)(O)OP(=O)(O)O)[C@@H](O)[C@H]2O)c(=O)[nH]1
inactive: activation [1] -29.5% | Potency [2] | Potency [3] | Potency [4]

CC(=O)O[C@H]1CC2(C)[C@@H](C[C@@H](O)[C@H]3[C@@]4(C)CC[C@@H](O)[C@@H](C)[C@@H]4CC[C@@]32C)C1=C(CCC=C(C)C)C(=O)O (some centres undefined)
inactive: activation [1] -11.4% | Potency [2] | Potency [3] | Potency [4]

O=C(CCCCCN1CCN(c2ccccc2-c2ccccc2)CC1)NC1CCCc2ccccc21 (centres undefined)
inactive: activation [1] -20.9% | Potency [2] | Potency [3] | Potency [4]

CC1(C)CCC(NC(=O)[C@@H](N)CCC(=O)O)CC1
inactive: activation [1] -8.15% | Potency [2] | Potency [3] | Potency [4]

NC(=Nc1ccccc1)NC(=O)c1nc(Cl)c(N)nc1N
inactive: activation [1] -28.9% | Potency [2] | Potency [3] | Potency [4]

CCCCCCCCCCC/C=C\C(C)(C)/C=C\CCCC(=O)O
inactive: activation [1] -22.9% | Potency [2] | Potency [3] | Potency [4]

NCCCCN
inactive: activation [1] 16% | Potency [2] | Potency [3] | Potency [4]

C[N+](C)(C)CCCCCC[N+](C)(C)C
inactive: activation [1] -20.9% and 7.49% and -11.5% | Potency [2] | Potency [3] | Potency [4]

O=C(O)CCCC[C@@H]1CCSS1
inactive: activation [1] -13.5% | Potency [2] | Potency [3] | Potency [4]

CCCCCCCCc1ccc(-c2ccc(C(=O)O)cc2)cc1
inactive: activation [1] -87.3% | Potency [2] | Potency [3] | Potency [4]

Fc1cccc(/C=N/N=C/c2cccc(F)c2)c1
inactive: activation [1] -12.5% | Potency [2] | Potency [3] | Potency [4]

CCCn1c(=O)c(C)cn2nc(N)nc12
inactive: activation [1] -37.9% | Potency [2] | Potency [3] | Potency [4]

O=C(CCSCc1ccco1)NNC(=O)N1Cc2ccccc2Oc2ccc(Cl)cc21
inactive: activation [1] 22% | Potency [2] | Potency [3] | Potency [4]

O=C(O)CN(CCN(CC(=O)O)CC(=O)O)CCN(CC(=O)O)CC(=O)O
inactive: activation [1] -33.2% | Potency [2] | Potency [3] | Potency [4]

N[C@@H](Cc1ccc(F)cc1)C(=O)O
inactive: activation [1] -38.4% | Potency [2] | Potency [3] | Potency [4]

C=CC(C)=C[C@@]1(C)SC(=O)C(C)=C1O
inactive: activation [1] 0.958% | Potency [2] | Potency [3] | Potency [4]

NC(N)=NC(N)=Nc1cccc(Cl)c1
inactive: activation [1] -3.06% | Potency [2] | Potency [3] | Potency [4]

CC1CCN=C(N)S1 (centres undefined)
inactive: activation [1] -24.3% | Potency [2] | Potency [3] | Potency [4]

Nc1nc2c(nc(Br)n2C2OC3COP(=O)(O)O[C@@H]3C2O)c(=O)[nH]1 (some centres undefined)
inactive: activation [1] 29.4% | Potency [2] | Potency [3] | Potency [4]

Cc1nc(N=Nc2ccc(C(=O)O)cc2)c(COP(=O)(O)O)c(C=O)c1O
inactive: activation [1] -2.63% | Potency [2] | Potency [3] | Potency [4]

CCSC(=N)N
inactive: activation [1] -32.7% | Potency [2] | Potency [3] | Potency [4]

COCCc1ccc(OCC(O)CNC(C)C)cc1 (centres undefined)
inactive: activation [1] 4.18% and 10.1% | Potency [2] | Potency [3] | Potency [4]

CSc1ccc(C(=O)c2[nH]c(=O)[nH]c2C)cc1
inactive: activation [1] -17.5% and -26.2% | Potency [2] | Potency [3] | Potency [4]

CC[C@H](NC(=O)c1c(C)c(-c2ccccc2)nc2ccccc12)c1ccccc1
inactive: activation [1] -16.3% | Potency [2] | Potency [3] | Potency [4]

NC(N)=NCc1cccc(I)c1
inactive: activation [1] -18.3% | Potency [2] | Potency [3] | Potency [4]

CNCCc1cnc(CCC(c2ccccc2)c2ccccc2)[nH]1
inactive: activation [1] -38.1% | Potency [2] | Potency [3] | Potency [4]

NCC1OC(O[C@H]2[C@H](O)[C@@H](OC3C(O)C(N)CC(N)C3OC3OC(CO)C(O)C(O)C3N)O[C@@H]2CO)C(N)C(O)C1O (some centres undefined)
inactive: activation [1] 6.76% | Potency [2] | Potency [3] | Potency [4]

Nc1nc(Cl)nc2c1ncn2[C@@H]1O[C@H](CO)[C@@H](O)[C@H]1O
inactive: activation [1] -6.39% | Potency [2] | Potency [3] | Potency [4]

CSC(N)=NCCC[C@H](N)C(=O)O
inactive: activation [1] 3.33% | Potency [2] | Potency [3] | Potency [4]
